Measured values as given in PubChem BioAssay (NCATS).
Inconclusive results are not listed. A number with no mark means an inactive call. The source made the active and inactive calls. Calls come from the whole dose curve; as a rule, active = well fitted inhibition curve with a large enough effect; inconclusive = small, poorly fitted or top-dose-only effect; inactive = flat fitted curve, though single readings scatter.

Each compound was assayed on HEK293 (assay: Cytotoxic Profiling of Annotated Libraries Using Quantitative High-Throughput Screening (AID 1296008; note: nearly all actives have a fitted effect of over 60% in size)). Settings: Five cell lines viability, CellTiter-Glo ATP luminescence, 48-72 h; max response: hits give low values.
Method in brief: (§1)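 Cells exposed to compounds for 48 or 72 hr at 37 degrees Celsius. Viability read as ATP-coupled luminescence with CellTiter-Glo after 10 min at room temperature.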
% is set by controls: 0 for no effect and ±100 for the full control effect; potency is the fitted concentration of half-maximal effect.

Row | Structure (SMILES) | Potency | max response [%]
1 | O=C(CN1C2=NCCN2c2ccccc21)c1ccc(-c2ccccc2)cc1 | 18.4 µM (active) | –
2 | O=C(Nc1cccc([N+](=O)[O-])c1)c1cccc(S(=O)(=O)N2CCCCCC2)c1 | 6.51 µM (active) | –
3 | O=C(Nc1ccccc1)N1CCC(Cc2cnc3ccccc3c2)CC1 | – | -99.9
4 | N#CSc1cc(SC#N)c(N)nc1N | 3.1 µM (active) | –
5 | Cc1ccc(C)c(-c2cc(C(F)(F)F)nn2-c2ccc(S(N)(=O)=O)cc2)c1 | 5.17 µM (active) | –
6 | COc1ccccc1S(=O)(=O)Nc1ccc2c(c1)CN(C)C(=O)N2 | 6.51 µM (active) | –
7 | C[C@@H]1COCCN1c1cc(=O)n2c(n1)N(Cc1cncc(Cl)c1)[C@H](C(F)(F)F)CC2 | 4.17 µM (active) | –
8 | C=C1C(=O)O[C@@H]2/C=C(\CO)CC/C=C(/C=O)C[C@@H](O)[C@@H]12 | 8.2 µM (active) | –
9 | COC(=O)N1CC2(CC2)C[C@H](C(=O)NO)[C@H]1C(=O)N1CCN(c2ccccc2)CC1 | 23.4 µM (active) | –
10 | NC(=O)c1cnc(N[C@@H]2CCCC[C@@H]2N)nc1Nc1cccc(-n2nccn2)c1 | 11.7 µM (active) | –
11 | NCC1CCN(c2nccc(-c3ccc4ccccc4c3)n2)CC1 | 11.6 µM (active) | –
12 | C=C1CC2OC(=O)C(COC)C2C(OC(=O)/C(C)=C\C)CC2(C)OC1=CC2=O (stereo not drawn) | 4.53 µM (active) | –
13 | CC(C)NC(=O)COc1cccc(-c2nc(Nc3ccc4[nH]ncc4c3)c3ccccc3n2)c1 | 5.8 µM (active) | –
14 | O=C(Nc1ccc(C(O)(C(F)(F)F)C(F)(F)F)cc1)c1ccc(C(F)(F)F)cc1 | 10.3 µM (active) | –
15 | Oc1cccc(C2NC(=S)Nc3cccc(F)c32)c1 (stereo not drawn) | 5.8 µM (active) | –
16 | COc1ccc2c(c1)C(C(=O)N(Cc1ccc(N(C)C)cc1)c1ccc(C(C)C)cc1)CCC2 (stereo not drawn) | 11.6 µM (active) | –
17 | CC(=O)N1CCN(CCOc2ccc(C3CCN(C4=Nn5c(nnc5C(F)(F)F)CC4)CC3)cc2)CC1 | 9.2 µM (active) | –
18 | COc1cc2c(Nc3cc(F)c(Cl)c(Cl)c3)ncnc2cc1OCC1CCCN(C)CCC1 | 8.2 µM (active) | –
19 | Cc1cc(NC(=O)c2cccc(NC(=O)/C=C/CN(C)C)c2)ccc1Nc1nccc(-c2cccnc2)n1 | 9.2 µM (active) | –
20 | OC(c1ccc(-c2ccc(CN3CCN(Cc4ccncc4)CC3)cc2)c(F)c1)(C(F)(F)F)C(F)(F)F | 5.17 µM (active) | –

Row | Structure (SMILES) | Potency | max response [%]
21 | CN(c1ccc(NC(=O)Nc2ccccc2)cc1)S(=O)(=O)c1cnn(-c2ccc(F)cc2)c1 | 16.4 µM (active) | –
22 | CC(=O)NC(C(=O)O[C@H]1CCC(C)(C)[C@@H]2CC=C3C(=O)OCC3(O)[C@@]12C)C(C)C (stereo partly drawn) | – | -20.5
23 | CC(C)(C[C@@](O)(Cc1cc2ccncc2[nH]1)C(F)(F)F)c1cc(F)ccc1O | 11.6 µM (active) | –
24 | Oc1ccc(-c2cnc3ccc(NCc4ccco4)nn23)cc1 | 20.6 µM (active) | –
25 | CN(C)CCCn1cc(C2=C(c3c[nH]c4ccccc34)C(=O)NC2=O)c2ccccc21 | 14.6 µM (active) | –
26 | COc1cc2c(cc1NS(=O)(=O)c1ccc(Br)cc1C)n(C)c(=O)n2C | 1.46 µM (active) | –
27 | NC(=O)c1cnc(N[C@@H]2CCCC[C@H]2N)nc1Nc1cccc(-n2nccn2)c1 | 20.6 µM (active) | –
28 | COc1ccc(CN2CCN(C(=O)CCNC(=O)c3ccc(C(C)(C)C)cc3)CC2)cc1 | 7.31 µM (active) | –
29 | Cc1nc(NC(=O)N2CCC[C@H]2C(N)=O)sc1-c1ccnc(C(C)(C)C(F)(F)F)c1 | 16.4 µM (active) | –
30 | Nc1nc(Cl)nc2c1ncn2C1OC(CO)C(O)C1F (stereo not drawn) | 2.06 µM (active) | –
31 | C=C(C)C(=O)OC1CC(CO)CCC/C(CO)=C/C2OC(=O)C(=C)C21 (stereo not drawn) | 7.18 µM (active) | –
32 | COc1cc(/C=C2\CCCN([C@@H](C)c3ccc(F)cc3)C2=O)ccc1-n1cnc(C)c1 | 13 µM (active) | –
33 | CN(C)CC1CCn2c(c(C3=C(c4cn(C)c5ccccc45)C(=O)NC3=O)c3ccccc32)C1 (stereo not drawn) | 8.2 µM (active) | –
34 | C#Cc1cccc(Nc2nc3cc(C(=O)O)ccc3c3cncnc23)c1 | 16.4 µM (active) | –
35 | COc1ccc(C#Cc2ccc(C(=O)N3CCC[C@@H](O)C3)c(F)c2)cc1 | 13 µM (active) | –
36 | CN(C)CCN(Cc1ccccc1)C(=O)c1cc(-c2ccc(F)cc2)n2nc(C(C)(C)C)cc2n1 | 14.6 µM (active) | –
37 | CC(C)(C)c1ccc(NC(=O)N2CCN(c3ncccc3Cl)CC2)cc1 | 11.6 µM (active) | –
38 | C=C[C@@]1(C)C=C2C(=O)C(O)=C3[C@](C)(C(=O)O)CC[C@@H]4C[C@]34[C@]2(O)C(=O)C1 | 1.8 µM (active) | –
39 | CC(C)C[C@H](C(=O)O)c1cc(-c2ccc(C(F)(F)F)cc2)cc(-c2ccc(C(F)(F)F)cc2)c1 | 10.3 µM (active) | –

Each compound was assayed on HaCat in the same assay as above. Settings: Five cell lines viability, CellTiter-Glo ATP luminescence, 48-72 h; max response: hits give low values.
Method in brief: as §1

Row | Structure (SMILES) | Potency | max response [%]
40 | O=C(CN1C2=NCCN2c2ccccc21)c1ccc(-c2ccccc2)cc1 | 16.4 µM (active) | –
41 | O=C(Nc1cccc([N+](=O)[O-])c1)c1cccc(S(=O)(=O)N2CCCCCC2)c1 | – | -27.5
42 | O=C(Nc1ccccc1)N1CCC(Cc2cnc3ccccc3c2)CC1 | – | -1.9
43 | N#CSc1cc(SC#N)c(N)nc1N | – | -25
44 | Cc1ccc(C)c(-c2cc(C(F)(F)F)nn2-c2ccc(S(N)(=O)=O)cc2)c1 | – | 3.66
45 | COc1ccccc1S(=O)(=O)Nc1ccc2c(c1)CN(C)C(=O)N2 | – | 2.92
46 | C[C@@H]1COCCN1c1cc(=O)n2c(n1)N(Cc1cncc(Cl)c1)[C@H](C(F)(F)F)CC2 | – | -6.64
47 | C=C1C(=O)O[C@@H]2/C=C(\CO)CC/C=C(/C=O)C[C@@H](O)[C@@H]12 | 18.4 µM (active) | –
48 | COC(=O)N1CC2(CC2)C[C@H](C(=O)NO)[C@H]1C(=O)N1CCN(c2ccccc2)CC1 | 26.3 µM (active) | –
49 | NC(=O)c1cnc(N[C@@H]2CCCC[C@@H]2N)nc1Nc1cccc(-n2nccn2)c1 | 13.2 µM (active) | –
50 | NCC1CCN(c2nccc(-c3ccc4ccccc4c3)n2)CC1 | 6.51 µM (active) | –
51 | C=C1CC2OC(=O)C(COC)C2C(OC(=O)/C(C)=C\C)CC2(C)OC1=CC2=O (stereo not drawn) | – | -10.4
52 | CC(C)NC(=O)COc1cccc(-c2nc(Nc3ccc4[nH]ncc4c3)c3ccccc3n2)c1 | – | -3.54
53 | O=C(Nc1ccc(C(O)(C(F)(F)F)C(F)(F)F)cc1)c1ccc(C(F)(F)F)cc1 | 8.2 µM (active) | –
54 | Oc1cccc(C2NC(=S)Nc3cccc(F)c32)c1 (stereo not drawn) | 6.51 µM (active) | –
55 | COc1ccc2c(c1)C(C(=O)N(Cc1ccc(N(C)C)cc1)c1ccc(C(C)C)cc1)CCC2 (stereo not drawn) | – | -43.6
56 | CC(=O)N1CCN(CCOc2ccc(C3CCN(C4=Nn5c(nnc5C(F)(F)F)CC4)CC3)cc2)CC1 | – | -1.46
57 | COc1cc2c(Nc3cc(F)c(Cl)c(Cl)c3)ncnc2cc1OCC1CCCN(C)CCC1 | 0.082 µM (active) | –
58 | Cc1cc(NC(=O)c2cccc(NC(=O)/C=C/CN(C)C)c2)ccc1Nc1nccc(-c2cccnc2)n1 | 8.2 µM (active) | –
59 | OC(c1ccc(-c2ccc(CN3CCN(Cc4ccncc4)CC3)cc2)c(F)c1)(C(F)(F)F)C(F)(F)F | – | -9.47

Row | Structure (SMILES) | Potency | max response [%]
60 | CN(c1ccc(NC(=O)Nc2ccccc2)cc1)S(=O)(=O)c1cnn(-c2ccc(F)cc2)c1 | – | -33.8
61 | CC(=O)NC(C(=O)O[C@H]1CCC(C)(C)[C@@H]2CC=C3C(=O)OCC3(O)[C@@]12C)C(C)C (stereo partly drawn) | – | 3.16
62 | CC(C)(C[C@@](O)(Cc1cc2ccncc2[nH]1)C(F)(F)F)c1cc(F)ccc1O | – | -2.9
63 | Oc1ccc(-c2cnc3ccc(NCc4ccco4)nn23)cc1 | 7.31 µM (active) | –
64 | CN(C)CCCn1cc(C2=C(c3c[nH]c4ccccc34)C(=O)NC2=O)c2ccccc21 | – | -0.893
65 | COc1cc2c(cc1NS(=O)(=O)c1ccc(Br)cc1C)n(C)c(=O)n2C | – | 0.2
66 | NC(=O)c1cnc(N[C@@H]2CCCC[C@H]2N)nc1Nc1cccc(-n2nccn2)c1 | 18.4 µM (active) | –
67 | COc1ccc(CN2CCN(C(=O)CCNC(=O)c3ccc(C(C)(C)C)cc3)CC2)cc1 | – | 3.77
68 | Cc1nc(NC(=O)N2CCC[C@H]2C(N)=O)sc1-c1ccnc(C(C)(C)C(F)(F)F)c1 | 3.66 µM (active) | –
69 | Nc1nc(Cl)nc2c1ncn2C1OC(CO)C(O)C1F (stereo not drawn) | 1.46 µM (active) | –
70 | C=C(C)C(=O)OC1CC(CO)CCC/C(CO)=C/C2OC(=O)C(=C)C21 (stereo not drawn) | – | 1.02
71 | COc1cc(/C=C2\CCCN([C@@H](C)c3ccc(F)cc3)C2=O)ccc1-n1cnc(C)c1 | – | 3.5
72 | CN(C)CC1CCn2c(c(C3=C(c4cn(C)c5ccccc45)C(=O)NC3=O)c3ccccc32)C1 (stereo not drawn) | 20.6 µM (active) | –
73 | C#Cc1cccc(Nc2nc3cc(C(=O)O)ccc3c3cncnc23)c1 | 7.31 µM (active) | –
74 | COc1ccc(C#Cc2ccc(C(=O)N3CCC[C@@H](O)C3)c(F)c2)cc1 | – | -33.7
75 | CN(C)CCN(Cc1ccccc1)C(=O)c1cc(-c2ccc(F)cc2)n2nc(C(C)(C)C)cc2n1 | – | -107
76 | CC(C)(C)c1ccc(NC(=O)N2CCN(c3ncccc3Cl)CC2)cc1 | – | 4.52
77 | C=C[C@@]1(C)C=C2C(=O)C(O)=C3[C@](C)(C(=O)O)CC[C@@H]4C[C@]34[C@]2(O)C(=O)C1 | 10.1 µM (active) | –
78 | CC(C)C[C@H](C(=O)O)c1cc(-c2ccc(C(F)(F)F)cc2)cc(-c2ccc(C(F)(F)F)cc2)c1 | – | 1.64
